# Measured values reported in PubChem BioAssay (NCATS).
# Results filed as inconclusive are left out. Entries that show only a call come without a potency. Activity calls are given as the source filed them. Unless noted, calls come from the whole dose curve; as a rule, active = well fitted curve in the direction sought with a large enough effect; inconclusive = small, poorly fitted or top-dose-only effect, or another doubt; inactive = no such curve, though single readings can be large; an effect the other way counts as inactive or inconclusive.
# Legend:
# [1] = target: Pyruvate kinase PKM (Homo sapiens) (UniProt P14618); assay: qHTS Assay for Activators of Human Muscle Pyruvate Kinase (AID 954; active = well fitted curve in the direction sought with a large enough effect, not every such curve was filed as active)
# Sequence of Pyruvate kinase PKM (Homo sapiens) (P14618 whole entry, looked up): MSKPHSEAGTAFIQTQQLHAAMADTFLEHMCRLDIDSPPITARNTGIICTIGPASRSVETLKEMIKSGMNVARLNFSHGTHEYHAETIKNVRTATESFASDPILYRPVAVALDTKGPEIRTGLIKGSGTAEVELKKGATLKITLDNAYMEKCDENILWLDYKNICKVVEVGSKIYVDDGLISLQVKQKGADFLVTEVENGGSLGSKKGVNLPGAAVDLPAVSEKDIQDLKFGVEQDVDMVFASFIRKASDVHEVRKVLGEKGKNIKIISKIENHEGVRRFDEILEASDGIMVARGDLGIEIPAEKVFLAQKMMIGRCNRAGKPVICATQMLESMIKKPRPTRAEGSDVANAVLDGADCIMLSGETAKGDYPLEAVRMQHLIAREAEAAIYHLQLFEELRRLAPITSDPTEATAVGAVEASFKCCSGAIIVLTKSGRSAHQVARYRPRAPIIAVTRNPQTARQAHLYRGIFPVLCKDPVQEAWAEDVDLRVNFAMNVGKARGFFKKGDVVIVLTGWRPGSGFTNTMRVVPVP
# In short: (§1)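 Luminescence from a luciferase ATP-detection/stop reagent reported PKM2 activity. Reactions contained 0.1 nM purified human enzyme, 0.5 mM PEP, 0.1 mM ADP and 7 mM MgCl2 at pH 7.2, run 1 h at RT.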
# [2] = MultiTox-Fluor Cytotoxicity Assay - LYMP1-002 - Live Cells (AID 955);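 note: cells exposed to compound for 16 hours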
# In short: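 Human lymphoblastoid LYMP1-002 cells, 2500/well, treated 16 h at 37 C in complete medium. Live-cell protease activity via GF-AFC fluorescence (Ex/Em 405/510) after 60 min reagent incubation; AC50 from Hill fits.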
# [3] = MultiTox-Fluor Cytotoxicity Assay - LYMP1-002 - Dead Cells (AID 960);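 note: cells exposed to compound for 16 h at 37 °C; nearly all actives have a fitted effect of over 60% in size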
# In short: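 Human lymphoblastoid LYMP1-002 cells, 2500/well, treated 16 h at 37 C; dead-cell protease cleavage of bis-AAF-R110 read by fluorescence (485/520); normalized to DMSO and 15 uM tetraoctylammonium bromide; AC50 from Hill fit.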
# [4] = MultiTox-Fluor Cytotoxicity Assay - LYMP1-003 - Dead Cells (AID 961);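 note: cells exposed to compound for 16 h at 37 °C; nearly all actives have a fitted effect of over 70% in size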
# In short: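 Human lymphoblastoid LYMP1-003 cells (2500/well) were treated with compounds for 16 hr at 37 C in complete medium. Dead-cell protease release was read by bis-AAF-R110 fluorescence (Ex/Em 485/520). AC50 came from Hill fits, normalized to DMSO and 15 uM tetraoctylammonium bromide.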
# [5] = MultiTox-Fluor Cytotoxicity Assay - LYMP1-003 - Live Cells (AID 962);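 note: cells exposed to compound for 16 hours at 37 °C; cytotoxic hits lower the live-cell protease signal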
# In short: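 LYMP1-003 lymphoblastoid cells, 2500/well in complete medium, treated 16 h at 37 C; live-cell protease cleavage of GF-AFC read by fluorescence (Ex/Em 405/510) after 60 min reagent; AC50 from Hill fits of concentration-response.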
# [6] = Cell Viability - LYMP1-003 - Assay at 24 hr (AID 963)
# In short: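 Human lymphoblastoid LYMP1-003 cells, 2500/well, treated 24 h at 37 C in complete medium. Viability read as intracellular ATP by CellTiter-Glo luminescence after 30 min at room temperature; AC50 from Hill-equation fits of qHTS concentration-response.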
# [7] = Cell Viability - LYMP1-003 - Assay at 40 hr (AID 964); note: series mostly up to about 92 µM; nearly all actives have a fitted effect of over 60% in size
# In short: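 LYMP1-003 human lymphoblastoid cells, 2500/well, preincubated 5 h at 37 C, then treated with compound for 40 h at 37 C. Intracellular ATP read by CellTiter-Glo luminescence after 30 min at room temperature; AC50 from Hill-equation fits.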
# [8] = Cell Viability - LYMP2-003 (AID 965);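 note: cells exposed to compounds for 24 h before reading; nearly all actives have a fitted effect of over 50% in size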
# In short: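 Human lymphoblastoid LYMP2-003 cells, 2500/well, exposed to compounds for 24 h at 37 C in complete medium. Viability read as intracellular ATP by CellTiter-Glo luminescence; AC50 from Hill-equation fits of qHTS concentration-response data.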
# [9] = target: Pyruvate kinase PKM (Homo sapiens) (UniProt P14618); assay: qHTS Assay for Inhibitors of Human Muscle Pyruvate Kinase (AID 958); settings: purified human PKM enzyme activity
# In short: as §1
# [10] = target: Pyruvate kinase (Leishmania mexicana) (UniProt Q27686); assay: qHTS Validation Assay for Activators of Leishmania Mexicana Pyruvate Kinase (AID 959)
# Sequence of Pyruvate kinase (Leishmania mexicana) (Q27686 2-499 E452W): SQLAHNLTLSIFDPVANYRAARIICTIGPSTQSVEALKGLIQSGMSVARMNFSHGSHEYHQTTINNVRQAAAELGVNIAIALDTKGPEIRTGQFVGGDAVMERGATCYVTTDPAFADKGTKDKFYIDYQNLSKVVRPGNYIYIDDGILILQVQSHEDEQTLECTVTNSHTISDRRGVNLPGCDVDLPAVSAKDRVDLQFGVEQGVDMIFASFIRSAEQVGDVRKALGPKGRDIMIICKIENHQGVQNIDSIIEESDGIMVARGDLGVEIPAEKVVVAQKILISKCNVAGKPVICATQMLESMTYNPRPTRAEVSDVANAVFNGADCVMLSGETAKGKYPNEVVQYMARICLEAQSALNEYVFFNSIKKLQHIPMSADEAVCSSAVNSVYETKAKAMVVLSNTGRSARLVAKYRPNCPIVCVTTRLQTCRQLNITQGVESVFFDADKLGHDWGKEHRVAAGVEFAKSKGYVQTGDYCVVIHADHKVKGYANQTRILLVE
# In short: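 Eight-point qHTS titrations; enzyme 0.2 nM LmPYK (E451W mutant); substrates 0.5 mM PEP, 0.1 mM ADP; 7 mM MgCl2; 1 h room temperature; PKLight luminescence normalized to neutral control.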
compound,measurement,setting,value
Cc1cc(O)c2c(c1)C(=O)c1cc(O)cc(O)c1C2=O,outcome,[1],inactive
same,Potency,[2],inactive
same,outcome,[3],inactive
same,Potency,[4],inactive
same,Potency,[5],inactive
same,Potency,[6],inactive
same,Potency,[7],inactive
same,Potency,[8],inactive
C[C@H](Cc1ccc(O)c(O)c1)[C@@H](C)Cc1ccc(O)c(O)c1,outcome,[1],inactive
NCCCCNCCCN,outcome,[1],inactive
CC1(C)NC(=O)N(c2ccc([N+](=O)[O-])c(C(F)(F)F)c2)C1=O,outcome,[1],inactive
NC(=NCc1ccccc1)NC(=O)c1nc(Cl)c(N)nc1N,outcome,[1],inactive
CC1(C)C(=O)N(CCN2CCC(C(=O)c3ccc(F)cc3)CC2)c2ccccc21,outcome,[1],inactive
O=C(O)c1cccnc1Nc1cccc(C(F)(F)F)c1,outcome,[1],inactive
O=C1c2ccccc2-c2n[nH]c3cccc1c23,outcome,[1],inactive
Nc1nc(OCc2ccccc2)c2[nH]cnc2n1,outcome,[1],inactive
O=Nc1c(-c2c(O)[nH]c3cc(Br)ccc23)[nH]c2ccccc12,outcome,[1],inactive
same,Potency,[9],15.8 µM (active)
same,Potency,[10],inactive
O=C1NC(=O)C(c2ccccc2[N+](=O)[O-])=C1Nc1ccc(O)c(Cl)c1,outcome,[1],inactive
CS(=O)(=O)OCCCCOS(C)(=O)=O,Potency,[2],inactive
same,outcome,[3],inactive
same,Potency,[4],inactive
same,Potency,[5],inactive
same,Potency,[6],inactive
same,Potency,[7],inactive
same,Potency,[8],inactive
COc1c2occc2cc2ccc(=O)oc12,Potency,[2],inactive
same,outcome,[3],inactive
same,Potency,[4],inactive
same,Potency,[5],inactive
same,Potency,[6],inactive
same,Potency,[7],inactive
same,Potency,[8],inactive
O=c1ccc2ccc(O)c(O)c2o1,outcome,[1],inactive
same,Potency,[10],15.8 µM (active)
Cc1cccc(C#Cc2ccccc2)n1,outcome,[1],inactive
same,Potency,[9],25.1 µM (active)
same,Potency,[10],inactive
O=C(CCc1ccc(O)cc1)c1c(O)cc(O)cc1O,outcome,[1],inactive
Nc1ccc(S(N)(=O)=O)cc1,Potency,[2],inactive
same,outcome,[3],inactive
same,Potency,[4],inactive
same,Potency,[5],inactive
same,Potency,[6],inactive
same,Potency,[7],inactive
same,Potency,[8],inactive
c1ccc2[nH]c(-c3cscn3)nc2c1,Potency,[2],inactive
same,outcome,[3],inactive
same,Potency,[4],inactive
same,Potency,[5],inactive
same,Potency,[6],inactive
same,Potency,[7],inactive
same,Potency,[8],inactive
CCCCC(CC)COC(=O)C(C#N)=C(c1ccccc1)c1ccccc1 (centres undefined),Potency,[2],inactive
same,Potency,[4],inactive
same,Potency,[5],inactive
same,Potency,[6],inactive
same,Potency,[7],inactive
same,Potency,[8],inactive
NS(=O)(=O)c1cc(C(=O)O)c(NCc2ccco2)cc1Cl,Potency,[2],inactive
same,outcome,[3],inactive
same,Potency,[4],inactive
same,Potency,[5],inactive
same,Potency,[6],inactive
same,Potency,[7],inactive
same,Potency,[8],inactive
Cc1ccc(C)c(OCCCC(C)(C)C(=O)O)c1,Potency,[2],inactive
same,outcome,[3],inactive
same,Potency,[4],inactive
same,Potency,[5],inactive
same,Potency,[6],inactive
same,Potency,[7],inactive
same,Potency,[8],inactive
CNC[C@H](O)c1ccc(O)c(O)c1,outcome,[1],inactive
COc1ccc2cc([C@H](C)C(=O)O)ccc2c1,outcome,[1],inactive
O=c1c(O)c(-c2cc(O)c(O)c(O)c2)oc2cc(O)cc(O)c12,outcome,[1],inactive
same,Potency,[10],2 µM (active)
Cc1c(OCC(F)(F)F)ccnc1CS(=O)c1nc2ccccc2[nH]1 (centres undefined),outcome,[1],inactive
